Experimental data: the supplement of paper PMC7156485
Where “and” joins values, the source holds several entries; their conditions need not be identical. Equal entries are not always repeated. ± gives the standard deviation of the averaged measurements.

Columns and labels:
Conditions in all cases: concentration: 10 µM; 24 h
HCC1569 [1] = assay: cell number relative to DMSO (% of DMSO); higher = more cells (less growth inhibition / toxicity)
Method in brief: (§1)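 HCC1569 and TDF cells (800 per well, 384-well plates, RPMI with 10% FBS) were treated with compounds at 10 µM for 24 h at 37 °C, in triplicate. Cells were fixed in 3.7% formaldehyde and stained with a rabbit anti-H1.0 antibody, an AlexaFluor 647 secondary and DAPI; six fields per well were imaged at ×10. H1.0 nuclear intensity or cell number is expressed as percent of the plate DMSO control, taking the median of replicates. HCC1569 values were smoothed for positional effects.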

TDF [2] = assay: as above
Method in brief: as §1

TDF [3] = assay: H1.0 immunofluorescence intensity relative to DMSO (% of DMSO); higher = stronger H1.0 induction, active = 120 or more
Method in brief: as §1

HCC1569 [4] = assay: H1.0 immunofluorescence intensity relative to DMSO (% of DMSO); higher = stronger H1.0 induction, active = 140 or more
Method in brief: as §1
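Wherever H1.0 immunofluorescence intensity relative to DMSO is given: TDF is a line of transformed human dermal fibroblasts of mesenchymal origin.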
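Wherever cell number relative to DMSO is given: TDF denotes transformed human dermal fibroblasts of mesenchymal origin.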

Compound	cell number (HCC1569 [1])	cell number (TDF [2])	H1.0 immunofluorescence intensity (TDF [3])	H1.0 immunofluorescence intensity (HCC1569 [4])
CCOc1ccccc1OCCNC(C)Cc1ccc(OC)c(S(N)(=O)=O)c1 (stereo not drawn) [Tamsulosin]	98.8	96.7	97.8 (inactive)	95.4 (inactive)
C[N+](C)(C)CC=O.[Cl-] [Betaine aldehyde chloride]	104	115	94.6 (inactive)	83.1 (inactive)
Cl.O=S(=O)(c1cccc2c(Cl)cccc12)N1CCCNCC1	99 and 96.6	104	103 (inactive) and 93.2 (inactive)	105 (inactive) and 97.4 (inactive)
Nc1nc(SCc2ccc([N+](=O)[O-])cc2)c2ncn(C3OC(CO)C(O)C3O)c2n1 (stereo not drawn) [S-(4-Nitrobenzyl)-6-thioguanosine]	101	98.2	94.5 (inactive)	93.2 (inactive)
Cc1ccc(C(=O)Nc2ccc(S(=O)(=O)[O-])c3cc(S(=O)(=O)[O-])cc(S(=O)(=O)[O-])c23)cc1NC(=O)c1cccc(NC(=O)Nc2cccc(C(=O)Nc3cc(C(=O)Nc4ccc(S(=O)(=O)[O-])c5cc(S(=O)(=O)[O-])cc(S(=O)(=O)[O-])c45)ccc3C)c2)c1.[Na+].[Na+].[Na+].[Na+].[Na+].[Na+] [Suramin hexasodium]	101	101	98.5 (inactive)	102 (inactive)
Cc1ccc(Cl)c(Nc2ccccc2C(=O)[O-])c1Cl.[Na+] [sodium 2-(2,6-dichloro-3-methylanilino)benzoate]	99.4	111	97.9 (inactive)	102 (inactive)
CC(COc1ccccc1)N(CCCl)Cc1ccccc1.Cl (stereo not drawn) [Phenoxybenzamine.HCl]	106	103	97.7 (inactive)	102 (inactive)
COc1ccccc1N1CCN(CCN(C(=O)C2CCCCC2)c2ccccn2)CC1.O=C(O)C=CC(=O)O	104	102	101 (inactive)	100 (inactive)
O=C(Nc1nc2ccccc2n1CCN1CCOCC1)c1cccc([N+](=O)[O-])c1 [IRAK-1/4 Inhibitor]	98.2	104	91.2 (inactive)	117 (inactive)
CCCCCCCCCCCCCCCC(O)C(N)CO (racemic) [DL-erythro-Dihydrosphingosine]	102	87.8	108 (inactive)	96.9 (inactive)
CCC(=C(c1ccccc1)c1ccc(OCCN(C)C)cc1)c1ccccc1.O=C(O)CC(O)(CC(=O)O)C(=O)O [Tamoxifen citrate]	85.2	95.2	115 (inactive)	146 (active)
CN(C)CC(=O)Nc1ccc2[nH]c(=O)c3ccccc3c2c1.Cl.O	101	99.1	97.4 (inactive)	91.3 (inactive)
CC(C)c1ccc(C(=O)N=C(N)N)cc1S(C)(=O)=O [N''-[4-isopropyl-3-(methylsulfonyl)benzoyl]guanidine]	101	93.4	99.1 (inactive)	100 (inactive)
COC1C=CC=C(C)C(=O)NC2=CC(=O)C=C(C2=O)C(OC)C(C)CC(OC)C(OC)C(C)C=C(C)C1OC(N)=O (stereo not drawn) [Herbimycin A, Streptomyces sp.]	62.4	54.7	88.3 (inactive)	180 (active)
CCCCCCCCC=CCCCCCCCCCCCCC(=O)O [14(E)-Tricosenoic acid]	98.3	98.1	93.3 (inactive)	104 (inactive)
CNC(=O)C1OC(n2cnc3c(NCc4cccc(I)c4)ncnc32)C(O)C1O (stereo not drawn)	102	114	87.4 (inactive)	82.1 (inactive)
CCCCCCCCCCCCCCC(=O)O [Pentadecanoic acid]	99	92.6	105 (inactive)	107 (inactive)
O=c1cc(-c2ccc(O)cc2)oc2cc(OC3OC(CO)C(O)C(O)C3O)cc(O)c12 (stereo not drawn) [Apigenin-7-glucoside]	98.2	99.3	93.7 (inactive)	91 (inactive)
Nc1c(C(=O)O)c2nc3c(C(=O)O)cccc3oc-2cc1=O [2-amino-3-oxo-3H-phenoxazine-1,9-dicarboxylic acid]	92	88.1	110 (inactive)	101 (inactive)
COc1ccc(Cl)cc1C(=O)NCCc1ccc(S(=O)(=O)NC(=O)NC2CCCCC2)cc1 [Glibenclamide]	101	105	93.9 (inactive)	90.3 (inactive)
O=C(O)c1cc(=O)c2ccccc2[nH]1 [Kynurenic acid]	107	106	91.3 (inactive)	94.5 (inactive)
CNc1nc(-c2ccc3c(N)n[nH]c3c2)cc(N2C[C@@H](C(=O)NC3CCCCC3)CC[C@H]2C)n1	52.3	77.9	115 (inactive)	161 (active)
CNS(=O)(=O)Cc1ccc2[nH]cc(CCN(C)C)c2c1.O=C(O)CCC(=O)O [Sumatriptan Succinate]	98	106	90.9 (inactive)	114 (inactive)
Cl.NCCc1ccc(O)c(O)c1 [Dopamine hydrochloride]	106	100	93.5 (inactive)	89.7 (inactive)

Compound	cell number (HCC1569 [1])	cell number (TDF [2])	H1.0 immunofluorescence intensity (TDF [3])	H1.0 immunofluorescence intensity (HCC1569 [4])
CCCOc1ccccc1-c1nc2[nH][nH]nc-2c(=O)n1 [Zaprinast]	100.3 ± 0.47	113 ± 8.6	99.1 (inactive)	104 (inactive)
COc1ccc(CCN(C)CCCC(C#N)(c2cc(OC)c(OC)c(OC)c2)C(C)C)cc1OC.Cl (racemic)	96.5	109	89 (inactive)	92.3 (inactive)
N=C(N)N1CCc2ccccc2C1 [Debrisoquin]	103	102	96 (inactive)	96.4 (inactive)
c1ccc(C2CN3CCSC3=N2)cc1 (stereo not drawn) [Levamisole]	98.3	94.6	102 (inactive)	92.1 (inactive)
CCCCCCCCCCCC=CCC=CCCCC(=O)O [5(Z), 8(Z)-Eicosadienoic acid]	101	96.9	99.9 (inactive)	99.3 (inactive)
NC(N)=NCc1cccc(I)c1.NC(N)=NCc1cccc(I)c1.O=S(=O)(O)O [m-Iodobenzylguanidine hemisulfate]	109	98.8	98.1 (inactive)	98.4 (inactive)
O=C(O)CCc1nc(-c2ccccc2)c(-c2ccccc2)o1 [Oxaprozin]	104	101	96.9 (inactive)	97.7 (inactive)
CCCCCC=CC=C1C(=O)C=CC1CC=CCCCC(=O)O (stereo not drawn) [15d-Prostaglandin J2]	98.9	102	97.5 (inactive)	104 (inactive)
COc1ccc2cc(C(C)C(=O)[O-])ccc2c1.[Na+] (single isomer, unassigned; (-)) [(-)-Naproxen sodium]	105	93.1	96.1 (inactive)	102 (inactive)
CCCCCCCCCCCCCCCC(O)C(N)CO (stereo not drawn) [Dihydrosphingosine]	102	94.5	98.8 (inactive)	106 (inactive)
N#Cc1cc2nc([O-])c([O-])nc2cc1[N+](=O)[O-].[Na+].[Na+] [CNQX disodium]	99.5	101	94.1 (inactive)	101 (inactive)
CCCCCC(O)C=CC1OC(=O)CC(O)C1CC=CCCCC(=O)O (stereo not drawn) [11-Dehydro-thromboxane B2]	100	97	98.6 (inactive)	102 (inactive)
COC(=O)C1C(O)CCC2CN3CCc4c([nH]c5ccccc45)C3CC21 (stereo not drawn) [Corynanthine]	106	94.3	102 (inactive)	95.3 (inactive)
Cc1onc(-c2ccccc2)c1C(=O)NC1C(=O)N2C1SC(C)(C)C2C(=O)[O-] (stereo not drawn) [Oxacillin]	99.8	105	91.4 (inactive)	111 (inactive)
CC(C)S(=O)(=O)N[C@H]1CCOC[C@@H]1c1ccc(-c2ccc(C#N)s2)cc1	100	98.3	96.5 (inactive)	104 (inactive)
CC(C)NCC(O)c1ccc(O)c(O)c1.O=C(O)C(O)C(O)C(=O)O (stereo not drawn) [R(-)-Isoproterenol (+)-bitartrate]	99.2	79.3	99 (inactive)	120 (inactive)
CCCCS(=N)(=O)CCC(N)C(=O)O [L-Buthionine-sulfoximine]	102	96.6	97.4 (inactive)	95.6 (inactive)
CSc1ccc2c(c1)N(CCC1CCCCN1C)c1ccccc1S2 (stereo not drawn) [Thioridazine]	102	102	105 (inactive)	133 (inactive)
COC(=O)C1=C(C)NC(C)=C([N+](=O)[O-])C1c1ccccc1C(F)(F)F (racemic)	99	103	92.2 (inactive)	98 (inactive)
CCn1cc(C(=O)O)c(=O)c2cc(F)c(N3CCNCC3)cc21 [Norfloxacin]	100	108	105 (inactive)	101 (inactive)
CCCN(CCc1ccccc1)C1CCc2c(O)cccc2C1 (stereo not drawn) [2-(N-Phenethyl-N-propyl)amino-5-hydroxytetralin]	105	96.6	89.4 (inactive)	106 (inactive)
CC1(COc2ccc(CC3SC(=O)NC3=O)cc2)CCCCC1 (stereo not drawn) [Ciglitazone]	99.8	91.8	102 (inactive)	96.6 (inactive)
C=CC1CN2CCC1CC2C(O)c1ccnc2ccc(OC)cc12.C=CC1CN2CCC1CC2C(O)c1ccnc2ccc(OC)cc12.O=S(=O)(O)O (stereo not drawn) [Quinidine sulfate]	99	99.9	95.4 (inactive)	112 (inactive)
